Active and inactive are the calls of the source.
Experiments:
[1] = E. coli DRC41 culture turbidity changes, primary screen, E. coli filamentation inducer project, strain DRC41, OD650, 48 h (AID 1152);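 note: E. coli MC1000 strain DRC41 lacking acrAB efflux pump and sulA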; conditions: E. coli DRC41 (acrAB sulA), higher = more signal, called active from +8 up or from −8 down
[2] = small-molecule binders of probe aLefty1, primary screen, biochemical, small-molecule microarray, 635/667 nm fluorescence (AID 1153); conditions: higher = more signal;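 note: score merges spot fluorescence with signal-to-noise ratio from the scanned slide images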
[3] = PSAC antagonists in infected red cells, primary screen, cell-based, P. falciparum Indochina, OD700, 1 h (AID 1154); conditions: P. falciparum Indochina infected RBC osmotic lysis, higher = more signal, called active from +8 up or from −8 down
[4] = PSAC antagonists in infected red cells, primary screen, cell-based, P. falciparum Indochina, OD700, 2 h (AID 1155);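 note: lysis reports solute entry through the parasite surface anion channel PSAC; channel blockers reduce lysis of infected cells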; conditions: P. falciparum Indochina infected erythrocytes, osmotic lysis OD700; higher = more signal, called active from +8 up or from −8 down
[5] = osmotic lysis modulators in infected erythrocytes, primary screen, PSAC antagonist project, cell-based, P. falciparum Indochina, OD700, 3 h (AID 1156); conditions: higher = more signal, called active from +8 up or from −8 down
[6] = PSAC antagonists in infected red cells, primary screen, cell-based, P. falciparum Indochina, OD700, 18 h (AID 1157); conditions: P. falciparum Indochina infected erythrocytes, osmotic lysis OD700, 18 h; higher = more signal, called active from +8 up or from −8 down
[7] = modulators of S6 phosphorylation in cells, primary screen, cell-based, A549, cytoblot, luminescence, serum-stimulated (AID 1158); conditions: A549 phospho-S6 cytoblot, 5 h, higher = more signal;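 note: serum-stimulated A549 lung adenocarcinoma cells; signal is phosphorylated S6 detected by cytoblot immunostaining with HRP secondary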
[8] = molecular target: NADPH oxidase 2 (Homo sapiens) (UniProt P04839); test: NOX2-dependent H2O2 signal modulators, primary screen, NOX inhibitor project, cell-based, HEK293-NOX2, PMA-stimulated, Amplex Red fluorescence (AID 1159); conditions: 45 min, higher = more signal, called active from +8 up or from −8 down; note: test concentration not given here
[9] = molecular target: NADPH oxidase 4 (Homo sapiens) (UniProt Q9NPH5); test: NOX4-dependent H2O2 signal modulators, primary screen, NOX inhibitor project, cell-based, HEK293-NOX4, tetracycline-induced, Amplex Red fluorescence (AID 1160); conditions: 45 min, higher = more signal, called active from +8 up or from −8 down
[10] = molecular target: NADPH oxidase 5 (Homo sapiens) (UniProt Q96PH1); test: NOX5-dependent H2O2 signal modulators, primary screen, NOX inhibitor project, cell-based, HEK293-NOX5, Amplex Red fluorescence (AID 1161); conditions: HEK293-NOX5, ionomycin, 45 min, higher = more signal
[11] = A549 cell viability effects, profiling panel, calcein-AM fluorescence, 48 h, basal (AID 1162); conditions: higher = more signal; note: test concentration not given here
[12] = adipocyte viability effects, profiling panel, cell-based, 3T3-L1 adipocytes, calcein-AM fluorescence, 48 h, basal (AID 1163); conditions: 3T3-L1 adipocytes viability, higher = more signal; note: test concentration not given here
[13] = HepG2 cell viability effects, profiling panel, calcein-AM fluorescence, 48 h, basal (AID 1164); conditions: higher = more signal; note: test concentration not given here
[14] = MM1S cell viability effects, profiling panel, calcein-AM fluorescence, 48 h, basal (AID 1165); conditions: higher = more signal;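 note: viability of MM1S multiple myeloma cells under basal unstimulated conditions; test concentration not given here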
[15] = basal RPMI8226 viability, no added stimulus, profiling panel, cell-based, calcein-AM fluorescence, 48 h, PK04 Diversity Set (AID 1166); conditions: RPMI8226 myeloma viability, higher = more signal;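 note: cells grown under basal conditions without added stimulus; test concentration not given here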
[16] = basal HepG2 mitochondrial membrane potential changes, profiling panel, cell-based, JC-1 fluorescence, 24 h, 100 nL compound (AID 1167); conditions: higher = more signal; note: test concentration not given here
[17] = basal 3T3-L1 adipocyte mitochondrial potential changes, profiling panel, cell-based, JC-1 fluorescence, 3T3-L1 adipocytes, 24 h, 100 nL compound (AID 1168); conditions: JC-1 mitochondrial fluorescence, higher = more signal, called active from +8 up or from −8 down; note: test concentration not given here
[18] = basal RPMI8226 mitochondrial membrane potential changes, profiling panel, cell-based, JC-1 fluorescence, 24 h, 100 nL compound (AID 1169); conditions: RPMI8226 myeloma, JC-1 mitochondrial potential fluorescence, higher = more signal; note: test concentration not given here
[19] = basal MM1S mitochondrial membrane potential changes, profiling panel, cell-based, JC-1 fluorescence, 24 h, 100 nL compound (AID 1170); conditions: higher = more signal; note: test concentration not given here
[20] = A549 lung cancer cell viability effects, profiling panel, resazurin fluorescence, 24 h, PK04 Diversity Set (AID 1171); conditions: higher = more signal, called active from +8 up or from −8 down; note: test concentration not given here

NADPH oxidase 5 (Homo sapiens), sequence (Q96PH1 whole entry, looked up): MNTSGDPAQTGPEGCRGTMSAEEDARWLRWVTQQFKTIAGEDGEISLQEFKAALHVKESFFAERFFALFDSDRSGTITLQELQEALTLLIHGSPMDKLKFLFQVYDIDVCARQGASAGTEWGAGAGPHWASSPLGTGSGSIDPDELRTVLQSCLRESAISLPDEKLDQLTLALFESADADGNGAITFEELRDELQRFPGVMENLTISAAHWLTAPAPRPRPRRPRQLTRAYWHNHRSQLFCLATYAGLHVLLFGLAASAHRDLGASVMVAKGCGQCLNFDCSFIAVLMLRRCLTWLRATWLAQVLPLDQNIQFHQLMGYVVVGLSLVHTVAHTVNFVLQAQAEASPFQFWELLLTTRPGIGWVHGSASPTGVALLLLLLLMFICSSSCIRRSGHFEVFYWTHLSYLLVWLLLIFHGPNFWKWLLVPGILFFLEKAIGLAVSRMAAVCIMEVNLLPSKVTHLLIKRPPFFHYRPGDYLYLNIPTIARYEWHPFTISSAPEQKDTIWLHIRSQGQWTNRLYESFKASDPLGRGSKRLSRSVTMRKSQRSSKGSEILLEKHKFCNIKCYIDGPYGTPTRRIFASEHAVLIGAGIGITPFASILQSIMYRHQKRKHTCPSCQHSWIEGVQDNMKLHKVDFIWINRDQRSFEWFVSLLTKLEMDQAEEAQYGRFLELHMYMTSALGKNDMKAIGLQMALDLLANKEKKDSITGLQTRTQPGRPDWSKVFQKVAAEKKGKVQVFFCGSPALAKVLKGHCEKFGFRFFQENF
NADPH oxidase 4 (Homo sapiens), sequence (Q9NPH5 whole entry, looked up): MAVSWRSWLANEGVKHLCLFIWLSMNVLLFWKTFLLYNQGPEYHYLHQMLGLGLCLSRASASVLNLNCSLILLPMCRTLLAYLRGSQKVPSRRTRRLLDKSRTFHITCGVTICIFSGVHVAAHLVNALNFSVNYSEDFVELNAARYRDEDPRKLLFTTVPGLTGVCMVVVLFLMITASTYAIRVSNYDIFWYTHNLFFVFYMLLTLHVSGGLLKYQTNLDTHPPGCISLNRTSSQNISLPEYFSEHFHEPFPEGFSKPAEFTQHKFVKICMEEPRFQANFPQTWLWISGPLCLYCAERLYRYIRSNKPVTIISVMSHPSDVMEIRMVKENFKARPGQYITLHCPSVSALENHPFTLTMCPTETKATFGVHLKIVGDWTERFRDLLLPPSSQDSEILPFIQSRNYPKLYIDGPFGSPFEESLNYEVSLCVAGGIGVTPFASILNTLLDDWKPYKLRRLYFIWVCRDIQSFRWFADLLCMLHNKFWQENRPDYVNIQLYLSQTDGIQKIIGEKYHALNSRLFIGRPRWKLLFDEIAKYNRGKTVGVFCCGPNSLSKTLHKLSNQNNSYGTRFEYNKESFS
NADPH oxidase 2 (Homo sapiens), sequence (P04839 whole entry, looked up): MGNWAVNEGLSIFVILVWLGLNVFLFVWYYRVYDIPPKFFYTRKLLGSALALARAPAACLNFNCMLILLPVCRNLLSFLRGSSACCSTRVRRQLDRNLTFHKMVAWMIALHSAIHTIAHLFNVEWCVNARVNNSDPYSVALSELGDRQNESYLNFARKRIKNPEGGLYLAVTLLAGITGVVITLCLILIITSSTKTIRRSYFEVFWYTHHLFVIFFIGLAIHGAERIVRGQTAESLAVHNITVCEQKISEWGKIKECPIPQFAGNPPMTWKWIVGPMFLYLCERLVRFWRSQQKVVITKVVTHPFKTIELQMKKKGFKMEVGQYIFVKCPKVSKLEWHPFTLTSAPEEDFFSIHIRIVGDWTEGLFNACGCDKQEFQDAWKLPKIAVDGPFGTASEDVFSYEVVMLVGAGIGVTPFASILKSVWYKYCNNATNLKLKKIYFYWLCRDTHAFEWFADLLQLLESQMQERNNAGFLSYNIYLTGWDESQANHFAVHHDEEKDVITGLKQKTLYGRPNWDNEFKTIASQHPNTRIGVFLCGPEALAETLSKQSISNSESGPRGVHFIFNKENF

| SMILES | z-score [1] | composite z-score [2] | z-score [3] | z-score [4] | z-score [5] | z-score [6] | z-score [7] | z-score [8] | z-score [9] | z-score [10] | z-score [11] | z-score [12] | z-score [13] | z-score [14] | z-score [15] | z-score [16] | z-score [17] | z-score [18] | z-score [19] | z-score [20] |
| --- | --- | --- | --- | --- | --- | --- | --- | --- | --- | --- | --- | --- | --- | --- | --- | --- | --- | --- | --- | --- |
| COCCOC(=O)N1C(=O)[C@@]2(c3cc(C#CC4=CCCCC4)ccc31)[C@H](C(=O)N1CCCCCCC1)[C@H]1C(=O)O[C@H](c3ccccc3)[C@H](c3ccccc3)N1[C@@H]2c1ccccc1OCCO | 0.857 (inactive) | 1.11 | 0.951 (inactive) | 1.01 (inactive) | -0.249 (inactive) | 0.413 (inactive) | 0.526 | -0.129 (inactive) | 0.322 (inactive) | 0.0795 | -0.314 | 0.922 | -0.107 | -0.99 | -0.813 | 0.0436 | 0.992 (inactive) | -0.966 | -0.982 | 0.356 (inactive) |
| COC(=O)[C@@]1(Cc2ccc(OC)cc2)[C@@H]2[C@@H](CC(=O)[C@H]2CC(=O)C(=O)N(C)C)CN1C(=O)c1ccccc1 | -0.715 (inactive) | 2.12 | 2.94 (inactive) | 1.08 (inactive) | 0.63 (inactive) | 1.45 (inactive) | 0.58 | 0.337 (inactive) | 0.898 (inactive) | 0.427 | -1.45 | -0.18 | -0.923 | -2.24 | -4.62 | 1.1 | -0.169 (inactive) | -0.735 | -2.16 | -2.28 (inactive) |
| COC(=O)C(CC#Cc1ccc2c(c1)[C@]1(C(=O)N2)[C@H](C(=O)N2CCN(c3ncccn3)CC2)[C@H]2C(=O)O[C@H](c3ccccc3)[C@H](c3ccccc3)N2[C@@H]1c1ccc(O)cc1)C(=O)OC | -0.442 (inactive) | 1.93 | 1.85 (inactive) | 0.89 (inactive) | 0.804 (inactive) | 0.0729 (inactive) | -0.339 | 1.52 (inactive) | -0.566 (inactive) | 0.665 | 0.489 | -0.569 | 1.24 | 0.142 | -2.03 | -0.921 | 0.00989 (inactive) | -1.09 | -0.205 | -0.423 (inactive) |
| C=C1C(=O)C=C2CN(C(=O)c3ccccc3)[C@@](Cc3ccc(F)cc3)(C(=O)OC)[C@@H]12 | -2.05 (inactive) | 0.676 | -0.0775 (inactive) | -1.39 (inactive) | -1.69 (inactive) | -1.83 (inactive) | -1.06 | -3.94 (inactive) | -4.76 (inactive) | -3.73 | -3.89 | -1.94 | -5.62 | -3.36 | -4.73 | -3.92 | 3.42 (inactive) | -0.764 | -2.82 | -7 (inactive) |
| COc1ccc(CCNC(=O)[C@@]2(C)c3ccccc3C(=O)N(Cc3ccc(OC(F)(F)F)cc3)[C@H]2c2ccc(CO)cc2)cc1 | -0.933 (inactive) | -0.588 | 7.22 (inactive) | 1.67 (inactive) | 1.79 (inactive) | 1.16 (inactive) | 0.029 | -0.61 (inactive) | -0.547 (inactive) | -1.23 | 0.109 | 0.965 | -0.0665 | -2.23 | -2.3 | 2.56 | 0.434 (inactive) | -0.114 | 0.0946 | 2.43 (inactive) |
| OCCCc1cc[n+](Cc2cc3c(cc2Br)OCO3)cc1 | 0.855 (inactive) | 0.0191 | -0.103 (inactive) | 0.0608 (inactive) | -0.895 (inactive) | -0.237 (inactive) | -0.132 | -0.0452 (inactive) | 0.27 (inactive) | -0.112 | -0.322 | 0.504 | -0.325 | 0.4 | -0.419 | 0.138 | 0.506 (inactive) | -0.437 | 1.39 | -0.298 (inactive) |
| C=CC[C@@]1(C(=O)NCCCOC)N=C(c2ccc(OCCCO)cc2)O[C@@H]1c1ccccc1CN=[N+]=[N-] | 1.14 (inactive) | 0.607 | 22.3 (active) | 2.5 (inactive) | 0.493 (inactive) | -1.34 (inactive) | 0.812 | -0.477 (inactive) | 0.648 (inactive) | -0.274 | -0.287 | 0.532 | 0.569 | -0.459 | -0.885 | 2.5 | 0.738 (inactive) | -0.728 | 0.0149 | 0.41 (inactive) |
| CN1C(=O)C2C=CC(C(O)COCc3ccccc3)N(Nc3ccc([N+](=O)[O-])cc3[N+](=O)[O-])C2C1=O (stereo not given) | -0.416 (inactive) | 0.332 | 3.59 (inactive) | 1.4 (inactive) | -0.0794 (inactive) | 1.05 (inactive) | -0.859 | 0.223 (inactive) | -2.17 (inactive) | -0.914 | 1.02 | -0.611 | -0.832 | -1.38 | -0.988 | -0.681 | -0.985 (inactive) | -0.141 | -0.815 | -0.583 (inactive) |
